Assay results reported in PubChem BioAssay.
Activity calls are given as the source filed them.

Experiments:
[1] = tested on: Human papillomavirus type 1a protein E7 (residues 44-93); experiment: HPV1a E7 fragment binders on microarrays, primary screen, biochemical, small-molecule microarray, residues 44-93, 635 nm fluorescence (AID 1108); details: small-molecule microarray binding, fluorescence 635 nm; higher = more signal;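 also: E7 fragment applied at 1 µg/mL in TBST for 1 h at 4 C; score combines spot fluorescence with its signal to noise ratio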
[2] = modulators of HCV replicon luciferase signal, primary screen, HCV replication inhibitor project, Huh7 cells, luciferase reporter (AID 1109); details: 48 h, higher = more signal;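 also: huh7 hepatoma cells harbouring a luciferase neomycin HCV replicon reporter; luciferase luminescence as measure of HCV replicon replication; test concentration not given here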
[3] = target: Left-right determination factor 2 (Homo sapiens) (UniProt O00292); experiment: LEFTY2 binders on small-molecule microarrays, primary screen, biochemical, small-molecule microarray, 635 nm fluorescence scan (AID 1110); details: LEFTY2 binding, higher = more signal
[4] = target: Calmodulin-1 (Homo sapiens) (UniProt P0DP23); experiment: CALM1 binders on microarrays, EGTA buffer, profiling panel, biochemical, small-molecule microarray, Cy5-labelled CALM1 (AID 1111); details: Cy5-CALM1 binding fluorescence, higher = more signal;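 also: labelled calmodulin applied in Tris saline Tween buffer holding calcium plus EGTA and DTT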
[5] = target: Calmodulin-1 (Homo sapiens) (UniProt P0DP23); experiment: calcium-bound CALM1 binders on microarrays, profiling panel, artefact control for SMM control-protein annotation, biochemical, small-molecule microarray, Cy5-labelled CALM1, plus calcium (AID 1112); details: Cy5-CALM1 binding fluorescence, higher = more signal;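 also: score merges spot fluorescence with signal to noise from triplicate slides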
[6] = small-molecule microarray binders of probe aWnt5a, primary screen, biochemical, biotinylated probe, 635/667 nm fluorescence (AID 1113); details: higher = more signal;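 also: score merges 667 nm fluorescence intensity with signal-to-noise per printed feature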
[7] = small-molecule microarray binders of probe aShh, primary screen, biochemical, biotinylated probe, 635/667 nm fluorescence (AID 1114); details: higher = more signal;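 also: probe is biotin-labelled aShh protein from a stem cell growth factor screen; measures binding of labelled protein to compounds printed on the slide; score merges feature fluorescence at 667 nm with signal-to-noise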
[8] = small-molecule microarray binders of probe aNog, primary screen, biochemical, biotinylated probe, 635/667 nm fluorescence (AID 1115); details: higher = more signal;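 also: probe is biotinylated aNog protein used at 0.15 µg/mL for 1 h at 4 C; z-score combines 667 nm fluorescence of each spot with its signal to noise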
[9] = target: Torsin-1A-interacting protein 1 (Homo sapiens) (UniProt Q5JTV8); experiment: LAP1 binders from COS7 cell lysate, primary screen, small-molecule microarray, 635/667 nm fluorescence (AID 1116); details: COS7-hLAP1 lysate binding, 635 nm fluorescence, higher = more signal
[10] = target: Alpha-bungarotoxin (Bungarus multicinctus) (UniProt P60615); experiment: alpha-bungarotoxin binders on microarray, profiling panel, artefact control for SMM control protein annotation, biochemical, small-molecule microarray, Alexa647 label, 635/667 nm fluorescence (AID 1117); details: alpha-BTX-A647 binding fluorescence, higher = more signal
Albumin (Bos taurus) = Albumin (Bos taurus) (UniProt P02769); experiment: bovine serum albumin binders on microarray, profiling panel, artefact control for SMM control protein annotation, biochemical, small-molecule microarray, Alexa647 label, 635/667 nm fluorescence (AID 1118); details: BSA-A647 binding, fluorescence 635 nm, higher = more signal;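 also: score merges 667 nm emission intensity and signal-to-noise per printed compound spot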
[11] = small-molecule microarray binders of probe aXIP, primary screen, biochemical, NeuroSMM set, 635/667 nm fluorescence (AID 1119); details: higher = more signal, called active from +8 up or from −8 down;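 also: probe is the protein aXip251-270 applied at 1 µg/mL to compound-printed slides; binding of probe to printed compounds measured as 667 nm fluorescence plus signal to noise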
[12] = small-molecule binders of probe aNOTCH3, primary screen, biochemical, small-molecule microarray, 635/667 nm fluorescence (AID 1120); details: higher = more signal;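 also: probe is a biotin-tagged antibody raised against NOTCH3 rather than NOTCH3 protein; score merges spot fluorescence near 667 nm with spot signal to noise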
[13] = small-molecule binders of probe aNOTCH2, primary screen, biochemical, small-molecule microarray, 635/667 nm fluorescence (AID 1121); details: higher = more signal;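 also: score merges feature fluorescence read at 667 nm with its signal to noise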
[14] = target: Carbonic anhydrase 2 (Homo sapiens) (UniProt P00918); experiment: CAII small-molecule binders, profiling panel, biochemical, small-molecule microarray, Alexa647-labelled CAII (AID 1122); details: CAII-A647 binding fluorescence, higher = more signal
[15] = COS7 lysate on small-molecule microarray, probe aHis, 635 nm (AID 1123); details: COS7 cell lysate, fluorescence, higher = more signal;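 also: z-score combines 667nm fluorescence intensity with signal-to-noise per printed compound spot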
[16] = compound binding in COS7 lysate, probe aLAP1, primary screen, cell lysate, small-molecule microarray (AID 1124); details: probe aLAP1, fluorescence, higher = more signal;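 also: lysate comes from COS7 cells expressing LAP1 and is applied at 0.3 µg/mL; score merges spot fluorescence near 667 nm with signal-to-noise over triplicate slides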
Sam68 (KHDRBS1) = experiment: Sam68 small-molecule binders, primary screen, biochemical, small-molecule microarray, 635 nm fluorescence (AID 1125); details: small-molecule microarray binding, higher = more signal;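 also: score merges 667 nm channel intensity with signal to noise over triplicate slides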
[17] = tested on: Chordin-like protein 2 (CHRDL2); experiment: CHRDL2 small-molecule binders, primary screen, biochemical, small-molecule microarray, 635 nm fluorescence (AID 1126); details: small-molecule microarray binding, fluorescence 635 nm; higher = more signal;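 also: printed compound slides probed with Chrdl2 protein at 4 µg/mL for 1 h at 4 C; score merges 667 nm emission intensity with signal to noise over three replicate slides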
[18] = target: Concanavalin-A (Canavalia ensiformis) (UniProt P02866); experiment: ConA small-molecule binders, primary screen, artefact control for SMM control protein annotation, biochemical, small-molecule microarray, Alexa647 label, 635 nm (AID 1127); details: ConA-A647 binding fluorescence, higher = more signal;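 also: z combines 667 nm emission intensity with signal-to-noise across three replicate slides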
Concanavalin-A (Canavalia ensiformis), sequence (P02866 whole entry, looked up): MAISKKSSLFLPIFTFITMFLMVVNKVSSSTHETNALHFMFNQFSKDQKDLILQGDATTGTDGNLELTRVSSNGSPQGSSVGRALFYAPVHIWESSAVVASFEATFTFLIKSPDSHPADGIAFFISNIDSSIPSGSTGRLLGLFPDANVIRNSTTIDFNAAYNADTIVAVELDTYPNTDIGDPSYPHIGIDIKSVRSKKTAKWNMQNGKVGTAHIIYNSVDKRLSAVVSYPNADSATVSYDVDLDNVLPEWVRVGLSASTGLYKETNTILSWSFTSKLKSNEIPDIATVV

Alpha-bungarotoxin (Bungarus multicinctus), sequence (P60615 whole entry, looked up): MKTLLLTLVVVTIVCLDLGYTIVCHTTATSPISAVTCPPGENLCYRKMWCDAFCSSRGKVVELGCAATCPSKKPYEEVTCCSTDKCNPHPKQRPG
Left-right determination factor 2 (Homo sapiens), sequence (O00292 whole entry, looked up): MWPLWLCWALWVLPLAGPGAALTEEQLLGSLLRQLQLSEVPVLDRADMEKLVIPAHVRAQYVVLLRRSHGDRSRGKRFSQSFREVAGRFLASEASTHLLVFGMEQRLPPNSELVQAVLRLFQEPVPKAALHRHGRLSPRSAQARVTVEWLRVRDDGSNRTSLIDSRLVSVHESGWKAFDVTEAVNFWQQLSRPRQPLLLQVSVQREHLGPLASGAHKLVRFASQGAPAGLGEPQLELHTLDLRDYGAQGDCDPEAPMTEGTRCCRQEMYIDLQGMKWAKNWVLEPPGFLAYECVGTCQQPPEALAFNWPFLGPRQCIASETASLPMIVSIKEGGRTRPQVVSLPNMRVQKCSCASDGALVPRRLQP
Albumin (Bos taurus), sequence (P02769 whole entry, looked up): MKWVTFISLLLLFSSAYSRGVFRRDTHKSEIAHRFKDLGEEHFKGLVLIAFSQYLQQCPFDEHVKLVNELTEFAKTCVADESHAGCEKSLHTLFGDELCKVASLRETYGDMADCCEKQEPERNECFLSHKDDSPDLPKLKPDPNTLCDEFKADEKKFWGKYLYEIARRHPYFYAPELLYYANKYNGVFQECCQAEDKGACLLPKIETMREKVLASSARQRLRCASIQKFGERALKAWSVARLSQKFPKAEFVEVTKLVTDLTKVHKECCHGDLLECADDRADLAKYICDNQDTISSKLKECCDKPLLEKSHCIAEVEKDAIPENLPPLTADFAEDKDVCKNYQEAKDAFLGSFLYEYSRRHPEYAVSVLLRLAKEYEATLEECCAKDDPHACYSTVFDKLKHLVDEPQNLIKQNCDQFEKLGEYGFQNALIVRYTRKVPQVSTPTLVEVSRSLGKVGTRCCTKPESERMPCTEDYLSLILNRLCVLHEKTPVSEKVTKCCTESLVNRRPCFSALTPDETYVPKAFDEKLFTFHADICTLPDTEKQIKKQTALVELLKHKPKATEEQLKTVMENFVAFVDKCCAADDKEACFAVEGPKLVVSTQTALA
Torsin-1A-interacting protein 1 (Homo sapiens), sequence (Q5JTV8 whole entry, looked up): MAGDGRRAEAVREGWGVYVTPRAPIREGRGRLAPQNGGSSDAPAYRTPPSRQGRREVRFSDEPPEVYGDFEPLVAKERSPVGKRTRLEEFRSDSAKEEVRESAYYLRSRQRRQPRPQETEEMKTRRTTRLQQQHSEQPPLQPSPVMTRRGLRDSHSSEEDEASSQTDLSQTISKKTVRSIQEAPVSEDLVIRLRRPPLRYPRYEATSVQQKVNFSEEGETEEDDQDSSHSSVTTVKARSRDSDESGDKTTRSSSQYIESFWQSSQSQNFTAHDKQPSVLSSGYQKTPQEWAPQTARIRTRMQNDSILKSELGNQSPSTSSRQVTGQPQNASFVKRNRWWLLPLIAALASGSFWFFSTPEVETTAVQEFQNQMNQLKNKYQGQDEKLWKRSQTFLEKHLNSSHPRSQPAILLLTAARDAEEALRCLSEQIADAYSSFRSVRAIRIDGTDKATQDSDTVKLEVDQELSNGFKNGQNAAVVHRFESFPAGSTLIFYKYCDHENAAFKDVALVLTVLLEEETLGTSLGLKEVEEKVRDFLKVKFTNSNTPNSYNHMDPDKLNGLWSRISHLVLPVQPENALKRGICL

SMILES	composite z-score [1]	z-score [2]	composite z-score [3]	composite z-score [4]	composite z-score [5]	composite z-score [6]	composite z-score [7]	composite z-score [8]	composite z-score [9]	composite z-score [10]	composite z-score (Albumin (Bos taurus))	composite Z-score [11]	composite z-score [12]	composite z-score [13]	composite z-score [14]	composite z-score [15]	composite z-score [16]	composite z-score (Sam68 (KHDRBS1))	composite z-score [17]	composite z-score [18]
COC(=O)[C@@]1(Cc2ccc(F)cc2)[C@H]2c3cc(C(=O)N(C)C)n(CCN4CCOCC4)c3C[C@H]2CN1C(=O)c1ccccc1	0.357	0.349	0.134	0.639	-0.125	0.974	0.275	0.932	0.868	0.0194	0.851	-0.34 (inactive)	0.296	0.739	0.39	2.08	0.0192	-0.0247	-0.361	0.618
C[N+](C)(C)CCCCCCNC(=O)[C@H]1C[C@H]2C(=O)NCC(=O)N2[C@H]1c1cccc(OCCO)c1	0.626	0.643	1.5	-0.748	-0.95	-0.096	-0.311	-0.231	0.509	0.355	-0.27	0.536 (inactive)	0.11	-0.0877	0.594	1.05	0.662	0.562	1.36	0.907
O=C1N(CCS(=O)(=O)c2ccccc2)c2ccccc2[C@@H]2OC(c3ccc(OCCCO)cc3)=N[C@]12CCS(=O)(=O)c1ccccc1	1.38	0.182	0.8	1.67	0.176	0.0142	0.109	0.0373	2.17	1.67	0.929	0.759 (inactive)	0.0496	0.0684	0.503	2.8	1.21	1.29	1.1	1.15
CN(C)CCCNC(=O)[C@@]1(Cc2ccccc2I)c2ccccc2C(=O)N(Cc2ccccc2)[C@H]1c1ccc(CO)cc1	1.41	-3.36	0.189	-0.489	-0.636	0.22	-0.32	0.84	1.21	0.542	-0.6	-0.307 (inactive)	-0.467	-0.247	0.362	3.21	1.41	1.3	0.613	1.09
CC(C)C[C@@H]1NC(=O)[C@@H]2C[C@H](C(=O)NCCCC[N+](C)(C)C)[C@H](c3ccc(O)cc3)N2C1=O	0.39	-0.996	1.05	-0.928	-0.768	0.0031	0.199	0.114	1.24	0.789	-0.857	0.541 (inactive)	-0.0866	-0.153	0.705	0.83	0.678	1.09	1.37	1.02
CN(C)C(=O)[C@]1(Cc2ccccc2)N=C(c2ccc(OCCCO)cc2)O[C@@H]1c1ccccc1	1.49	-1.88	-0.0054	1.25	0.529	0.0317	-0.214	1.43	1.8	0.917	0.62	0.572 (inactive)	-0.046	-0.0531	0.687	2.68	0.429	0.978	-1.01	0.915
CCCC=C(CCC)[C@@H](NS(=O)(=O)c1ccc(Cl)cc1)c1ccccc1	-0.201	-0.777	-1.34	0.451	0.781	0.954	0.508	1.07	-1.24	0.64	0.046	-0.0223 (inactive)	-0.056	0.194	0.281	0.829	1.28	0.127	-0.845	0.205
CO[C@H]1O[C@H](CO)[C@@H](OC(=O)Nc2ccc3c(c2)OCO3)[C@@H]2OC(=O)[C@@H](Cc3ccccc3)C/C=C/C[C@H](Cc3ccccc3)C(=O)O[C@@H]12	1.37	-2.54	0.0694	0.929	-0.728	0.0533	0.149	1.09	0.0909	0.732	-0.052	0.883 (inactive)	0.274	0.0318	0.552	0.859	0.48	0.943	0.455	0.921
Cc1ccc(F)cc1S(=O)(=O)N[C@@H]1CCN(Cc2ccc3[nH]ccc3c2)C1	0.935	-4.03	0.292	-0.46	-0.754	-0.12	-0.0709	-0.295	0.144	0.431	-0.213	0.688 (inactive)	0.128	-0.176	0.713	0.95	-0.126	0.605	0.651	0.463
C=C(C(=O)CC[C@@H](OC(C)=O)c1cccc(OCCO)c1)C(C)C	0.974	-3.23	-0.865	-0.35	-0.94	-0.0276	-0.223	-0.0863	0.847	0.221	0.371	0.566 (inactive)	-0.0311	-0.148	0.862	1.82	0.0326	0.813	-0.298	0.691
COC(=O)[C@]1(CO)N=C(c2ccc(OCCCO)cc2)O[C@@H]1c1ccccc1CN=[N+]=[N-]	-0.0942	0.606	-0.266	-0.738	-0.0036	-0.145	0.0611	-0.0007	0.751	-0.0756	-0.421	0.277 (inactive)	-0.122	-0.127	0.7	1.25	0.0153	0.363	0.265	0.257
